Experimental data taken from ChEMBL document CHEMBL3433997, “St. Jude Leishmania screening dataset” (2016).

How the values were obtained:
Assay type in all cases: functional
[1] = biological target: Solute carrier family 2, facilitated glucose transporter member 1 (Homo sapiens) (UniProt P11166); assay: ST_JUDE_LEISH: Cytotoxicity at 2uM final concentration against transgenic Leishmania Mexicana promastigotes LmGLUT1 that are glucose transport deficient and complemented with the human glucose transporter GLUT1. Activity is measured by DNA content using SYBR green in vitro
Sequence of Solute carrier family 2, facilitated glucose transporter member 1 (Homo sapiens) (P11166 whole entry): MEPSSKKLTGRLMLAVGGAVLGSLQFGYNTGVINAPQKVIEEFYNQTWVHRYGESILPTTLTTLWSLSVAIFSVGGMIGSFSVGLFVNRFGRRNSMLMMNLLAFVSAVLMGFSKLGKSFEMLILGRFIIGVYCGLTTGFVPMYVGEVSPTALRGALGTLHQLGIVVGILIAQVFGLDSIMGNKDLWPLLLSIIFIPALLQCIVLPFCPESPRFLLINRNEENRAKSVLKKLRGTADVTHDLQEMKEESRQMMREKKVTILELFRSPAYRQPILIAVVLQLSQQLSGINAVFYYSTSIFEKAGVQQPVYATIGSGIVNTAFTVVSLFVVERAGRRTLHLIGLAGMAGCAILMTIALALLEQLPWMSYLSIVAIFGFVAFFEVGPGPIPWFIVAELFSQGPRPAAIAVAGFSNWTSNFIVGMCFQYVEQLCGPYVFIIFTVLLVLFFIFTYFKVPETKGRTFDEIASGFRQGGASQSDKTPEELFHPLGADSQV

[2] = biological target: Hexose transporter 1 (Plasmodium falciparum) (UniProt O97467); assay: ST_JUDE_LEISH: Cytotoxicity at 2uM final concentration against transgenic Leishmania Mexicana promastigotes LmPfHT that are glucose transport deficient and complemented with the Plasmodium falciparum hexose transporter. Activity is measured by DNA content using SYBR green in vitro
[3] = biological target: Glucose transporter (Leishmania mexicana) (UniProt O61059); assay: ST_JUDE_LEISH: Cytotoxicity at 2uM final concentration against transgenic Leishmania Mexicana promastigotes LmGT2 that are glucose transport deficient and complemented with the L. Mexicana glucose transporter 2. Activity is measured by DNA content using SYBR green in vitro

| Structure (SMILES) | inhibition [1] | inhibition [2] | inhibition [3] |
| --- | --- | --- | --- |
| Cc1ccc(N2C(N)=NC(N)=NC2c2ccccc2)cc1 (stereo unspecified) | 2.79% | 2.24% | 2.13% |
| O=C(/C=C/c1ccc(Cl)c(Cl)c1)NCCCCCN1CCCC(CNC(=O)Nc2ccc(Oc3ccccc3)cc2)C1 (stereo unspecified) | -0.78% | 0.69% | 0.61% |
| COc1ccccc1CCNc1nc(C)cc(N[C@@H](Cc2ccccc2)C(=O)Nc2ccccc2)n1 | 12% | 10.7% | 8.65% |
| O=C(c1cccc(-c2noc(C(F)(F)F)n2)c1)N1CCN(C(=O)c2ccc3cc[nH]c3c2)CC1 | -0.84% | -0.23% | -1.68% |
| CCN(CC)CCCNc1cc[n+]([O-])c2cc3ccccc3cc12 | -0.82% | -2.45% | -1.63% |
| CCCCCCCN1CC[C@@H](CCCc2ccnc3ccc(OC)cc23)[C@@H](CNC)C1 | 0.83% | -1.11% | -0.87% |
| Fc1ccc2[nH]c(-c3ccc(-c4ccc(CN5CCC(CCN6CCCCC6)CC5)cc4)cc3)nc2c1 | 7.35% | 9.43% | 3.31% |
| COc1ccc2c(c1)[nH]c1c(C=Cc3ccccc3)nccc12 | 6.16% | 5.09% | 3.77% |
| O=C(NC1CCC(CCN2CCc3ccc(-c4cnccn4)cc3CC2)CC1)c1cccc(-n2cccn2)c1 (stereo unspecified) | 10.2% | 7.38% | 8.56% |
| O=C(NCCc1ccccc1F)c1cc(Br)cc(N2CCN(c3ccncc3)CC2)c1 | 0.33% | 2.34% | -0.08% |
| Nc1cc(/C=C/c2ccc([N+](=O)[O-])s2)nc2ccccc12 | 16.4% | 16.5% | 8.5% |
| COCc1ccc(CN2CCC(C(=O)Nc3ccc(-c4nc5ccccc5[nH]4)cc3)CC2)o1 | 7.66% | 5.18% | 5.81% |
